Assay results reported in PubChem BioAssay AID686978 (National Center for Advancing Translational Sciences (NCATS), 2013).
Values joined by “and” are separate entries in the source; they are usually repeats but may differ in a detail not shown here. Equal entries are not always repeated. About 64,000 (15%) of roughly 420,000 compounds were called active. Not shown: some 27% with an inconclusive outcome. Not all results are given here. A number with no mark means an inactive call. Calls come from the whole dose curve; as a rule, active = well fitted inhibition curve with a large enough effect; inconclusive = small, poorly fitted or top-dose-only effect; inactive = flat fitted curve, though single readings scatter.

Experiment: qHTS for Inhibitors of human tyrosyl-DNA phosphodiesterase 1 (TDP1): qHTS in cells in absence of CPT; note: nearly all actives have a fitted effect of over 55% in size
Details: DT40 Tdp1-/- hTDP1 cells, no CPT, ATP luminescence, 48 h; activity change, negative = growth inhibition: at 46.2 µM (top of the series)
How it was run: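 Growth kinetics read by CellTiter-Glo luminescence after ≥48 hr at 37 °C. Cells: DT40 Tdp1-/- stably carrying human TDP1, 400 per well, compound exposure in the absence of CPT (DMSO vehicle).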
% is set by controls: 0 for no effect and ±100 for the full control effect; potency is the fitted concentration of half-maximal effect.

For CCCOc1cc(C)c(S(=O)(=O)n2nnc3ccccc32)cc1C, which “activity change, negative = growth inhibition” value is on record?
The value was -14.5%.

For O=C1CCc2cc(S(=O)(=O)Nc3ccc(C(F)(F)F)cc3)cc3c2N1CC3, which “activity change, negative = growth inhibition” value is on record?
The value was -17.8%.

For Cn1cnc(C(F)(F)F)c1-c1ccc([N+](=O)[O-])cc1, which “activity change, negative = growth inhibition” value is on record?
The value was -21.8%.

With COc1ccccc1-n1c(SCC(=O)Nc2cccc(C(=O)O)c2)nnc1-c1ccccc1O as the molecule, how does the “activity change, negative = growth inhibition” value read?
Its value is -7.49%.

Which Potency does the source give for CCCNC(=O)c1cc2c(c(-c3cccc(-c4ccc(C#N)cc4)c3)n1)[C@@H](CCO)N(C(=O)CC)C2 here?
The Potency was 18.4 µM (active).

Which Potency does the source give for CCCn1c2ccccc2c2cnn(CC(=O)NCC3CCN(Cc4ccc(C)cc4)CC3)c(=O)c21 here?
The Potency was 10.3 µM (active).

Which “activity change, negative = growth inhibition” value does the source give for CCNC(=O)N1c2ccccc2Sc2ccccc21 here?
The value was -18%.

With O=C1CCCCC1Sc1ccc(Cl)cc1[N+](=O)[O-] (stereo unspecified) as the molecule, how does the Potency read?
Its Potency is “inactive”.

For Cc1ccc(NC(=O)C(CC(=O)O)C2CCCO2)c(C)c1 (stereo unspecified), which “activity change, negative = growth inhibition” value is on record?
The value was 0.0591%.

For O=C(CN1CCOc2ccccc21)N1CCC(Cc2ccccc2)CC1, which Potency is on record?
Its Potency is 11.6 µM (active).

Which “activity change, negative = growth inhibition” value does the source give for Cn1c(C(=O)NCCCN2CCCCC2)cc2sccc21 here?
Its value is -27.6%.

With O=C(CCNC(=O)c1ccc(Cl)cc1)NC1CCCc2ccccc21 (stereo unspecified) as the molecule, how does the “activity change, negative = growth inhibition” value read?
Its value is 4.52%.

For COCCNc1nc(N)c([N+](=O)[O-])c(N2CCCCCC2)n1, which “activity change, negative = growth inhibition” value is on record?
Its value is -19.5%.

Which Potency does the source give for C/C(=N\NC(=O)CNc1cccc2ccccc12)c1ccc(Br)s1 here?
Its Potency is 8.2 µM (active).

For O=S(=O)(c1cccs1)N1CCN(Cc2ccccc2)CC1, which “activity change, negative = growth inhibition” value is on record?
Its value is -5.85%.

Which “activity change, negative = growth inhibition” value does the source give for CSc1ccc(/C=N/NC(=O)c2cccc(Cl)c2)cc1 here?
Its value is 6.76%.

For COc1ccc(-c2nc3cnccn3c2NC(C)(C)CC(C)(C)C)cc1O, which Potency is on record?
Its Potency is 18.4 µM (active).

For CCOC(=O)c1c(NC(=O)NC(C)(C)C)sc2c1CCN(C)C2, which “activity change, negative = growth inhibition” value is on record?
The value was -0.308%.

With N#Cc1cc([N+](=O)[O-])ccc1NC(=O)COC(=O)c1cnccn1 as the molecule, how does the “activity change, negative = growth inhibition” value read?
Its value is -19.1%.

With O=C(C[C@H]1C[C@H]2c3cc(NS(=O)(=O)c4ccc(F)cc4)ccc3O[C@H]2[C@H](CO)O1)NCc1cc(F)ccc1F as the molecule, how does the Potency read?
The Potency was 18.4 µM (active).

Which “activity change, negative = growth inhibition” value does the source give for CCn1c(=O)cc(O)c2ccccc21 here?
Its value is -9.55%.

With COc1ccc(SCc2noc(C(=O)NCC3CCCO3)c2C(=O)O)cc1 (stereo unspecified) as the molecule, how does the “activity change, negative = growth inhibition” value read?
The value was 0.709%.

Which Potency does the source give for CCCS(=O)(=O)Nc1cccc(-c2cn3ccsc3n2)c1 here?
Its Potency is 25.9 µM (active).

For O/N=C1\CC2(Cc3nonc31)OCCO2, which “activity change, negative = growth inhibition” value is on record?
The value was -7.73%.

Which “activity change, negative = growth inhibition” value does the source give for Cc1ccc(CCNC(=O)c2ccc3c(c2)nc2n3CCC(C)C2)cc1 (stereo unspecified) here?
The value was -23.5%.

Which “activity change, negative = growth inhibition” value does the source give for CC(=O)c1cnc(-c2ccccc2)s1 here?
The value was 6.21%.

With COC(=O)c1ccc(COc2cc([N+](=O)[O-])cc3cccnc23)cc1 as the molecule, how does the “activity change, negative = growth inhibition” value read?
Its value is 10.4%.

Which “activity change, negative = growth inhibition” value does the source give for COc1ccc(C(=O)CN2C(=O)NC(C)(c3ccc(C)cc3)C2=O)cc1OC (stereo unspecified) here?
The value was -4.31%.

For COc1ncc2nc(-c3ccc(Cl)cc3)c(=O)n(-c3ccccc3)c2n1, which “activity change, negative = growth inhibition” value is on record?
Its value is -8.91%.

With CCN(CC(=O)NC(C)C)C(=O)CCNC(=O)c1ccc(Cl)cc1 as the molecule, how does the “activity change, negative = growth inhibition” value read?
Its value is -22.4%.

For CC(C)C[C@H](NC(=O)Nc1cccc(C(F)(F)F)c1)C(=O)O, which “activity change, negative = growth inhibition” value is on record?
Its value is 5.13%.

With CSc1ccc(/C=N/N2CCN(Cc3ccccc3Cl)CC2)cc1 as the molecule, how does the “activity change, negative = growth inhibition” value read?
Its value is -23.9%.

With CCOC(=O)c1nc(Nc2ccc(C(=O)OC)cc2)c2ccccc2n1 as the molecule, how does the Potency read?
Its Potency is 8.2 µM (active) and 20.6 µM (active).

Which “activity change, negative = growth inhibition” value does the source give for COc1cc(C(=O)N2CCOC23CCN(Cc2ccccc2)CC3)cc(OC)c1OC here?
The value was -18.3%.

With CSc1ncccc1C(=O)Nc1cccc(S(=O)(=O)N2CCOCC2)c1 as the molecule, how does the “activity change, negative = growth inhibition” value read?
The value was -7.85%.

For CC1(C)CC(=O)C=C(N2CCOCC2)C1, which “activity change, negative = growth inhibition” value is on record?
The value was 20.4%.

Which “activity change, negative = growth inhibition” value does the source give for O=C(COC(=O)CNC(=O)C1CCCCC1)NCc1ccccc1 here?
The value was -19.7%.

For COc1ccc(NC(=O)C(c2ccccc2)N2Cc3ccccc3C2=O)cc1 (stereo unspecified), which “activity change, negative = growth inhibition” value is on record?
The value was -8.19%.

Which “activity change, negative = growth inhibition” value does the source give for Cc1ccc2oc(C(=O)Nc3ccc(S(=O)(=O)N4CCCCCC4)cc3)cc(=O)c2c1 here?
The value was -20%.

For Clc1ccc(N/N=C/c2cccs2)nn1, which “activity change, negative = growth inhibition” value is on record?
Its value is -11.9%.

For C=CCSC1=C(C#N)C(c2cc(Br)c(O)c(OC)c2)CC(=O)N1 (stereo unspecified), which “activity change, negative = growth inhibition” value is on record?
Its value is -1.88%.

Which “activity change, negative = growth inhibition” value does the source give for C[C@H](CO)N1C[C@H](C)[C@@H](CN(C)C(=O)NC2CCCCC2)Oc2ccc(NC(=O)c3ccncc3)cc2C1=O here?
Its value is 3.93%.

With O=C(Nc1ccccc1C(=O)O)c1cc(S(=O)(=O)N2CCCCC2)cs1 as the molecule, how does the “activity change, negative = growth inhibition” value read?
Its value is -9.19%.

With CCN1CCC(O)(/C=C/c2ccc(C)cc2)C(C(=O)/C=C/c2ccc(C)cc2)C1 (stereo unspecified) as the molecule, how does the Potency read?
Its Potency is 4.61 µM (active).

Which “activity change, negative = growth inhibition” value does the source give for CCOC(=O)c1nnn2c3ccccc3c(=O)n(C)c12 here?
The value was 2.33%.

For CC(C)NC(=O)c1nn(-c2ccccc2F)nc1CO, which “activity change, negative = growth inhibition” value is on record?
The value was -8.91%.

For O=S(=O)(NCC(c1ccco1)N1CCOCC1)c1cc(F)ccc1F (stereo unspecified), which “activity change, negative = growth inhibition” value is on record?
The value was -9.31%.

With C/C=C/C(=O)OCC(=O)Nc1ccc(F)cc1Cl as the molecule, how does the “activity change, negative = growth inhibition” value read?
The value was 2.04%.

Which “activity change, negative = growth inhibition” value does the source give for NC(=O)C1CCCN(CC(=O)N2CCN(c3ccccc3)CC2)C1 (stereo unspecified) here?
Its value is -12.2%.

With CN1CCC2(CC1)NC(=O)NC2=O as the molecule, how does the “activity change, negative = growth inhibition” value read?
The value was -11.8%.

For CCCCNC(=O)C[C@@H]1C[C@@]2(C(=O)OCC)CCC=C2N(Cc2cccc3ccccc23)C1=O, which Potency is on record?
Its Potency is 16.4 µM (active).

With CC(C)C(NC(=O)c1cccc(S(=O)(=O)N2CCOCC2)c1)C(=O)NCCc1ccccn1 (stereo unspecified) as the molecule, how does the “activity change, negative = growth inhibition” value read?
The value was -8.62%.

For C[C@H](O)[C@@H]1C(=O)N2CCc3ccc(N4CCOCC4)cc3[C@@H]2C[C@@H]1N(C)C(=O)C(C)(C)C, which “activity change, negative = growth inhibition” value is on record?
Its value is 0.412%.

With CCn1ccnc1CN(C)Cc1nc(-c2ccc3c(c2)OCO3)no1 as the molecule, how does the “activity change, negative = growth inhibition” value read?
The value was -24.4%.

For CCc1ccc(NC(=O)CS(=O)CC(=O)NCCCc2ccccc2)cc1 (stereo unspecified), which “activity change, negative = growth inhibition” value is on record?
The value was -20%.

Which “activity change, negative = growth inhibition” value does the source give for C=CCOc1ccc(C2/C(=C(\O)c3c(C)[nH]c(C(=O)OC)c3C)C(=O)C(=O)N2CCN(C)C)cc1 (stereo unspecified) here?
Its value is 13.3%.

For Cc1cccc(C(=O)N2CCN(S(=O)(=O)N3CCCCC3)CC2)c1, which “activity change, negative = growth inhibition” value is on record?
The value was -33%.

With CC(Oc1ccccc1)C(=O)Nc1c2c(nn1-c1ccccc1)CS(=O)C2 (stereo unspecified) as the molecule, how does the “activity change, negative = growth inhibition” value read?
Its value is 5.14%.

For CCCCCc1ccc(-c2ccc(C(=O)O)cc2)nc1, which “activity change, negative = growth inhibition” value is on record?
The value was -3.48%.

For COc1cc(C2C(C#N)=C(N)Oc3n[nH]c(-c4ccccn4)c32)cc(OC)c1OC (stereo unspecified), which “activity change, negative = growth inhibition” value is on record?
The value was -15.1%.

With O=c1c(-c2cccs2)nc2cnc(Oc3ccccc3)nc2n1-c1ccccc1 as the molecule, how does the “activity change, negative = growth inhibition” value read?
Its value is -6.07%.

For Cc1nc2ccc(C(=O)N3CCN(c4ccccc4)CC3)cc2s1, which “activity change, negative = growth inhibition” value is on record?
The value was -8.77%.

For O=C(NCC(O)c1nc2ccccc2[nH]1)c1ccc(Br)cc1 (stereo unspecified), which “activity change, negative = growth inhibition” value is on record?
Its value is -3.34%.

With Cc1nn(C)c(C)c1CN(C(=O)CCc1nnc(Cc2c[nH]c3ccccc23)o1)C(C)C as the molecule, how does the Potency read?
Its Potency is 16.4 µM (active).

Which “activity change, negative = growth inhibition” value does the source give for COC(=O)c1ccc(NC(=S)NN2CCOCC2)cc1 here?
The value was 13.8%.

For Cc1ccc2cc(C)c(N3CCC(C)CC3)nc2c1, which “activity change, negative = growth inhibition” value is on record?
The value was -35.6%.
